Tgondii IFNg – T. gondii growth inhibition with IFN-gamma, primary screen, cell-based; Toxoplasma gondii growth in IFN-gamma-treated host cells; hits give low values; activity change, negative = inhibition, % (test concentration not listed); actives 3.8% (n = 69,000); in the data active = activity change below about -70%, passing the limit was not always enough;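 note: host cells are HeLa cells infected with Toxoplasma gondii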
Starred values were filed as active, the others as inactive. The entries come from a sample that favours hits as a whole.

Results for COc1ccc(CC(=O)Nc2ccc(-c3nc(Cn4cc(C)cn4)c(C)o3)cc2)cc1 ?
Tgondii IFNg: -51

How did Cc1c(C(=O)N2CC[C@@H]3O[C@@H](C)C[C@@H]3C2)oc2ccccc12 do in these assays?
Tgondii IFNg: 33

Results for N#Cc1c(=O)[nH]c(O)c2c(=N)oc3ccc(Cl)cc3c12 ?
Tgondii IFNg: 60

What do the screens show for `CCc1ccc(OCc2ccccc2C(=O)Nc2ccc3nc(C)cc(N)c3c2)cc1`?
Tgondii IFNg: -74*

Results for Cc1nc(-c2ccc(F)cc2)sc1CCNC(=O)C(=O)Nc1cccc(Cl)c1C ?
Tgondii IFNg: -6

What do the screens show for `COc1ccc(NC(=O)Cc2cccs2)cc1OC`?
Tgondii IFNg: 8

Results for CCOc1ncccc1-c1nc(C)cc(NC)n1 ?
Tgondii IFNg: 7

Results for Cn1cnnc1Sc1cc(C#N)c(C#N)cc1Sc1nncn1C ?
Tgondii IFNg: -41

How did Cc1nc(-c2nc(C(=O)NCC3CCCO3)c3ccccn23)cn1C(C)C (centres undefined) do in these assays?
Tgondii IFNg: 16

How did CCOC(=O)Nc1nnc(CCc2ccccc2)s1 do in these assays?
Tgondii IFNg: 0

How did C/C=C/c1ccc2c(c1)O[C@@H](CN(C)C(=O)Nc1ccc(OC)cc1)[C@@H](C)CN([C@@H](C)CO)S2(=O)=O do in these assays?
Tgondii IFNg: 100

Results for CNC(=O)c1ccc(-c2nc(CN3CCN(S(=O)(=O)c4ccc(C)cc4C)CC3)c(C)o2)cc1 ?
Tgondii IFNg: -66

Results for CNC(=O)c1ccc(-c2ccc(CNC(=O)COC)cc2)nc1C ?
Tgondii IFNg: -74*

Results for Cc1nc(-c2ccccc2)sc1C(=O)Nc1c(C)nc2c(C)cccn2c1=O ?
Tgondii IFNg: 189

Results for Cc1cccc(-c2nc(Cn3nnc(-c4nc(-c5ccccc5)no4)c3C)c(C)o2)c1 ?
Tgondii IFNg: -9

How did CC[C@@]1(O)C(=O)OCc2c1cc1n(c2=O)Cc2cc3c([N+](=O)[O-])cccc3nc2-1 do in these assays?
Tgondii IFNg: -80*

Results for Cc1ccc(OCc2nc(Cc3nc(-c4ccccc4)oc3C)no2)cc1 ?
Tgondii IFNg: -63

Results for COC(=O)CC(=O)c1cc(C(F)(F)F)nn1C ?
Tgondii IFNg: 24

Results for CCOc1ccccc1-c1nc(Cc2noc(-c3ccccc3)n2)c(C)o1 ?
Tgondii IFNg: -101*

Results for c1cnc(NC2CCN(c3ncnc4c3CCNC4)CC2)nc1 ?
Tgondii IFNg: -35

Results for O=C(Cc1ccccc1)N1CCC2(CC1)Nc1ccc(Cl)cc1-n1cccc12 ?
Tgondii IFNg: 61

How did Cc1ccc(-c2nc(Cn3nnc(-c4nc(-c5cccs5)no4)c3C)c(C)o2)cc1 do in these assays?
Tgondii IFNg: -52

What do the screens show for `CCN(CC1CCOCC1)C(=O)C1CCCN(C(=O)COC)C1` (centres undefined)?
Tgondii IFNg: -4

Results for CN(C)CCOCc1nn(C)c2c1CCN(C(=O)NC1CC1)C2 ?
Tgondii IFNg: 58

How did COc1ccc2c(c1)C(C)=CC(C)(C)N2S(=O)(=O)c1ccc(Cl)cc1 do in these assays?
Tgondii IFNg: -93*

What do the screens show for `CCN1CCN(Cc2ccc(C(=O)N3CCC(N4CCCCC4)CC3)cc2)C(=O)C1=O`?
Tgondii IFNg: 28

What do the screens show for `CC(NC(=O)c1ccc(Cn2cccn2)cc1)c1ccc2c(c1)CCC2` (centres undefined)?
Tgondii IFNg: 49

What do the screens show for `O=C(Nc1ccccc1)[C@@H]1CCS(=O)(=O)[C@H]2CN(Cc3ccc(F)cc3)C[C@@H]12`?
Tgondii IFNg: -6

What do the screens show for `C[C@H](CO)N1C[C@H](C)[C@H](CN(C)S(=O)(=O)c2cn(C)cn2)Oc2cc(C#Cc3cccc(F)c3)ccc2S1(=O)=O`?
Tgondii IFNg: -93*

Results for O=C(NCCc1csc(-c2cccc(F)c2)n1)c1cccc(Br)c1 ?
Tgondii IFNg: -81*

Results for CCOC(=O)c1nc(N2CCCC(C)C2)c2ccccc2n1 (centres undefined) ?
Tgondii IFNg: -35

How did O=C(O)CCCNC(=O)c1ccc2c(c1)OCCO2 do in these assays?
Tgondii IFNg: -32

How did O=C1CCc2cc(S(=O)(=O)Nc3ccc(Cl)cc3)cc3c2N1CC3 do in these assays?
Tgondii IFNg: -17

What do the screens show for `COc1ncc(C2(O)CCN(Cc3ccc(COC(C)=O)o3)CC2)c(OC)n1`?
Tgondii IFNg: 32

What do the screens show for `c1cncc(-c2nccn2Cc2ccc3nsnc3c2)c1`?
Tgondii IFNg: 9

How did CN1CC2(CCN(C(=O)c3cnc4c(c3)nnn4C)C2)OC1=O (centres undefined) do in these assays?
Tgondii IFNg: 12

How did CC(=O)NC(C)CC(=O)Nc1ccc(C(=O)OC2CCCC2)cc1 (centres undefined) do in these assays?
Tgondii IFNg: 145

How did Cc1cccc(C2c3[nH]c4ccccc4c3CCN2C(=O)c2ccccc2Cl)c1 (centres undefined) do in these assays?
Tgondii IFNg: -110*

How did c1cc(-c2nccn2CCCn2ccnc2)ccn1 do in these assays?
Tgondii IFNg: -2

Results for CC(C)CNC(=O)C1Cn2ccnc2C2(CCN(C(=O)C3CCOCC3)CC2)O1 (centres undefined) ?
Tgondii IFNg: 13

Results for O=C(C1CCC1)N1CCC2(CCCN2CC2CC2)CC1 ?
Tgondii IFNg: 23
